The term inhibition denotes the relative decrease from the control value, in per cent.

Calls of active or inactive are those of the source.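 How the source made its calls, unless noted: active means inhibition above 20% together with a positive visual image hit; inconclusive means visual image hit but inhibition not above 20%; inactive means no visual image hit.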

The values that follow come from PubChem BioAssay.

Assay [1] is described as follows: inhibitors of TNFa-induced NFkB p65 translocation, primary screen, imaging, HUVEC, MLSMR starter and 10KST1 sets (AID 438).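 Further: compound added about 3h40 before a 20 min TNFalpha stimulation.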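 On inhibition: signal is the nuclear over cytoplasmic p65 intensity ratio per well.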 To be noted: HUVEC TNFa-induced p65 nuclear translocation; cell count: measured here: nuclei count (cytotoxicity indicator), at 2.08 µM; inhibition: at 2 µM, stronger effect = higher value, 0% TNFa-plus-vehicle, 100% no-TNFa wells.
Assay [2] can be described thus: reduction of polyQ htt aggregates in cells – imaging, exon1htt(103Q)mCFP cells, high-content imaging, primary screen (AID 483;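 active means visual image review flags a hit and inhibition of aggregation exceeds 20%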;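 further: compound exposure lasted 3 days before fixation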;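 on nuclei count: percent of the per-plate median nuclei count of sample wells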). To be noted: exon1htt(103Q)mCFP cell line, aggregate imaging, at 2 µM; inhibition of aggregation: stronger effect = higher value; nuclei count: measured here: cell count, toxicity.
Assay [3] can be described thus: endothelial E-selectin expression blockers – imaging, HUVEC, immunofluorescence, MLSMR starter and 10KST1 sets, primary screen (AID 487;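 active means visually confirmed hit in the image check and inhibition above 20%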;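 on inhibition: signal is fraction of cell area covered by stained E-selectin grains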;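 on nuclei count: 100% = median nuclei count of all wells on the same plate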). The note with it: HUVEC TNFalpha-induced E-selectin immunofluorescence imaging, at 2 µM; inhibition: stronger effect = higher value; nuclei count: measured here: cell number, toxicity.
Assay [4] has as its target Voltage-gated potassium channel subunit beta-2 (Rattus norvegicus) (UniProt P62483). The experiment in a line: inhibitors of rat Kvbeta2 reductase activity – biochemical, NADPH fluorescence, primary screen (AID 622;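 active means fluorescence slope higher than the sample average by over 3 SD, cut at about -0.22 in these data, passing the limit was not always enough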;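 further: slope of raw intensity against log time taken from 70 to 1610 s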). To be noted: recombinant KvBeta, 4-cyanobenzaldehyde reduction, at 10 µM, stronger effect = higher value.
For assay [5] the target is unchanged. Kind of assay: enhancers of rat Kvbeta2 NADPH turnover – biochemical, NADPH fluorescence, primary screen (AID 623;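 active means NADPH fluorescence slope more negative than the mean of all samples by about 3 SD, 99.7% confidence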;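 further: fluorescence intensity change per second fitted from 20 to 320 s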). To be noted: Recombinant KvBeta, NADPH fluorescence decrease slope, 10 min; at 10 µM; stronger effect = lower value.
For assay [6], the target named is Alpha-2C adrenergic receptor (Homo sapiens) (UniProt P18825). The experiment in a line: compounds altering alpha2C-coupled GIRK flux – cell-based, HEK293 alpha2C/GIRK1/2, thallium flux, primary screen (AID 624;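 active means fluorescence slope after compound addition differing from the mean of all screened samples at 99.7% confidence, in either direction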;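 further: slope of fluorescence ratio to pre-addition baseline per second over 15 to 24 s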). The note with it: thallium flux BTC fluorescence, at 10 µM, actives lie on both sides.
Sequence of Alpha-2C adrenergic receptor (Homo sapiens) (P18825 whole entry, looked up): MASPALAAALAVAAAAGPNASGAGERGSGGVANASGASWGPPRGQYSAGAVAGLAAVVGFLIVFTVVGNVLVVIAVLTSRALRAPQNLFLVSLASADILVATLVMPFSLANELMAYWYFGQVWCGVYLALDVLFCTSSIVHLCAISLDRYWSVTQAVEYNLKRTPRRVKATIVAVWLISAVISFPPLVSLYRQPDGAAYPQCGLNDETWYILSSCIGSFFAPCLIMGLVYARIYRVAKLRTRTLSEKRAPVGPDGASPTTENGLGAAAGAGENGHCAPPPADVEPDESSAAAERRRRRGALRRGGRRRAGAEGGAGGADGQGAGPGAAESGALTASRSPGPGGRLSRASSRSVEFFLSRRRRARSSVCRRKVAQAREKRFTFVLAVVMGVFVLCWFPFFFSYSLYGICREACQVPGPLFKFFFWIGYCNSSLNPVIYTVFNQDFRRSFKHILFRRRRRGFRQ
A short description of assay [7]: blockers of RIG-like receptor reporter activation – cell-based, Sendai virus stimulus, luciferase, 10K MLSCN set, TLR/RLR signaling modifier project, primary screen (AID 602276;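 active means inhibition at or above 50% at 10 µM; inactive means inhibition below 50%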;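 further: firefly luciferase from ISG56 promoter only with Renilla not read in this screen; 0% = Sendai virus plus DMSO and 100% = medium plus DMSO without virus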). To be noted: HEK293 RL24 IRF3 luciferase reporter, at 10 µM, stronger effect = higher value.
Assay [8] can be described thus: TLR3 IRF3 reporter activation blockers – cell-based, poly I:C stimulus, luciferase, 10K MLSCN set, primary screen (AID 602277;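 active means inhibition of the reporter signal at or above 50%; inactive means inhibition below 50%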). To be noted: HEK293-TLR3 RL24 IRF3 luciferase reporter, at 10 µM, stronger effect = higher value. On the technique in general: Reporter assays use an easily measured gene product as a stand-in for the process of interest.

Sequence of Voltage-gated potassium channel subunit beta-2 (Rattus norvegicus) (P62483 whole entry, looked up): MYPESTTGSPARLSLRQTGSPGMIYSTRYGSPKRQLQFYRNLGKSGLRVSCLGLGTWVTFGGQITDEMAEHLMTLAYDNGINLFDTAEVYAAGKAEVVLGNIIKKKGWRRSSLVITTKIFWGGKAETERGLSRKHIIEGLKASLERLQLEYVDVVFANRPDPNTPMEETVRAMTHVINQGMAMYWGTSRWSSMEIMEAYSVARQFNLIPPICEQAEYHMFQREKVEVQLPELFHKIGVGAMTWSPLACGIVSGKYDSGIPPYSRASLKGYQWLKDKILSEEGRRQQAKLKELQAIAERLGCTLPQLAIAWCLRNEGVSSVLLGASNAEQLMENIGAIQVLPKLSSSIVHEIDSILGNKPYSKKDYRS

With `CCCCSc1cc(C)nc2ncnn12`, the cell count in assay [1] was 416. Moreover, the inhibition in assay [1] was -4% (inactive); in assay [3], 12.1% (inactive); in assay [7], -10.9% (inactive); in assay [8], 9.98% (inactive). Moreover, the inhibition of aggregation in assay [2] was -3.2% (inactive). The nuclei count in assay [2] worked out at 117%; in assay [3] it was 119%. The fluorescence slope in assay [4] was -0.492 (inactive). Further, the NADPH fluorescence slope in assay [5] was 3.1e-05 (inactive). Besides, the slope in assay [6] is 0.00349 (inactive).
In the case of `CCCn1nc(CC(=O)O)c2ccccc2c1=O`, the cell count in assay [1] was found to be 468. Also, the inhibition in assay [1] was -12.3% (inactive); in assay [3], -10.6% (inactive); in assay [7], 16.7% (inactive); in assay [8] it was 16.8% (inactive). Further, in assay [2], the inhibition of aggregation was 18.8% (inactive). Besides, the nuclei count worked out at 123% in assay [2] and 119% in assay [3]. Further, the fluorescence slope in assay [4] is -0.426 (inactive). The NADPH fluorescence slope in assay [5] is -3.1e-05 (inactive). For the same molecule, the slope in assay [6] was 0.00533 (inactive).
On to `CCCCC(=O)NCCc1cc2ccc(OC)cc2[nH]c1=O`, for which the cell count in assay [1] worked out at 341. Moreover, the inhibition in assay [1] was -17% (inactive); in assay [3] it was -5.9% (inactive); in assay [7], -3.47% (inactive); in assay [8], 98.8% (active). In addition, the inhibition of aggregation in assay [2] is 25.1% (inactive). Also, the nuclei count in assay [2] amounted to 84.4%; in assay [3], 91.4%. Further, the fluorescence slope in assay [4] was -0.464 (inactive). The NADPH fluorescence slope in assay [5] is -0.000398 (inactive). In assay [6], the slope is 0.00611 (inactive).
As for `Nc1nc2ccccc2n1C(=O)CCc1ccccc1`, in assay [1], the cell count is 663. For the same molecule, the inhibition in assay [1] was -1.2% (inactive); in assay [3], -36.3% (inactive); in assay [7] it was -24.1% (inactive); in assay [8] it was -73.1% (inactive). In assay [2], the inhibition of aggregation was -11.5% (inactive). In addition, the values for the nuclei count in assay [2] and in assay [3] were 69% and 125%, respectively. Besides, the fluorescence slope in assay [4] was -0.396 (inactive). Besides, the NADPH fluorescence slope in assay [5] is -3.8e-05 (inactive). In addition, the slope in assay [6] was 0.0047 (inactive).
Turning to `CC(C)OC(=O)CSc1nnc(-c2ccccn2)n1-c1ccccc1`, the cell count in assay [1] was 306. In addition, the inhibition in assay [1] is 1.6% (inactive); in assay [3], -11.2% (inactive); in assay [7] it was 4.23% (inactive); in assay [8], 6.06% (inactive). Moreover, in assay [2], the inhibition of aggregation is -8.2% (inactive). Further, the nuclei count in assay [2] was 102%; in assay [3], 99.6%. Besides, the fluorescence slope in assay [4] is -0.429 (inactive). In addition, the NADPH fluorescence slope in assay [5] was -7.9e-05 (inactive). The slope in assay [6] is 0.00479 (inactive).
As for `Cn1c(C(=O)N2CCCC(C(=O)NCCCc3ccccc3)C2)cc2sccc21` (stereo not drawn), the cell count in assay [1] is 550. The inhibition was -16.1% (inactive) in assay [1], -32.8% (inactive) in assay [3], 0.49% (inactive) in assay [7] and -2.49% (inactive) in assay [8]. Besides, the inhibition of aggregation in assay [2] is 6.7% (inactive). Besides, the nuclei count is 139% in assay [2] and 103% in assay [3]. Moreover, the fluorescence slope in assay [4] is -0.256 (inactive). Moreover, in assay [5], the NADPH fluorescence slope is 6.7e-06 (inactive). Besides, the slope in assay [6] was 0.00472 (inactive).
For `CC(=O)Nc1ccc(N=Cc2nc(-c3ccc(C)cc3)oc2O)cc1`, the cell count in assay [1] came to 1080. Also, the inhibition in assay [1] is -11.6% (inactive); in assay [3], -287% (inactive); in assay [7] it was 1.5% (inactive); in assay [8], -2.56% (inactive). For the same molecule, in assay [2], the inhibition of aggregation was -4% (inactive). Besides, the nuclei count came out at 119% in assay [2] and 132% in assay [3]. The fluorescence slope in assay [4] is -0.281 (inactive). In assay [5], the NADPH fluorescence slope is 1.5e-05 (inactive). In addition, the slope in assay [6] was 0.00463 (inactive).
As for `CC1(C)CC(=O)C(C(=O)CCCCC(=O)C2C(=O)CC(C)(C)CC2=O)C(=O)C1`, the cell count in assay [1] is 269. The inhibition in assay [1] was 3.6% (inactive); in assay [3], 19% (inactive); in assay [7] it was -6.03% (inactive); in assay [8], -20.4% (inactive). In addition, the inhibition of aggregation in assay [2] is 18% (inactive). For the same molecule, the values for the nuclei count in assay [2] and in assay [3] were 100% and 80%, respectively. For the same molecule, the fluorescence slope in assay [4] was -0.415 (inactive). Moreover, the NADPH fluorescence slope in assay [5] was 1.6e-05 (inactive). Further, in assay [6], the slope was 0.00351 (inactive).
